Screening data deposited in PubChem by National Center for Advancing Translational Sciences (NCATS).
HP1b chromo inh: blocks HP1-beta chromodomain binding to methylated histone tails; P83916; AlphaScreen HP1-beta / biotin-H3K9me3 peptide binding; Potency, µM (doses to about 114 µM), hits mostly inhibitors; actives 0.56% (n = 390,000); AID 540317; note: nearly all actives have a fitted effect of over 70% in size
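AlphaScreen: HP1-beta (50 nM) preformed 30 min with biotin-H3(1-18)K9me3 peptide (50 nM) in PBS pH 7.4, 0.01% Tween-20. Compound added for 30 min at RT, then streptavidin donor/nickel chelate acceptor beads (10 ug/mL) for 30 min.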
GLS inhibitor: blocks human kidney-isoform glutaminase activity. O94925. Potency, µM (titrated, usually from 45.5 µM), usual class: inhibitors. actives 0.21% (n = 410,000). GLS enzymatic activity, qHTS titration. AID 624170
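Coupled fluorescence readout: glutamate oxidase/HRP/Amplex Red detect glutamate formed by hKGA from L-glutamine (1 mM solution added). Buffer 45 mM KH2PO4 pH 8.2, 0.02% Tween-20; reads at t0 and 30 min RT.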
L3MBTL1 block: L3MBTL1 (human) inhibition; Q9Y468; AlphaScreen L3MBTL1–H3K9me1 peptide binding; Potency, µM (titrated, usually from 57.1 µM), most hits filed as inhibitors; actives 0.66% (n = 230,000); AID 485360; note: nearly all actives have a fitted effect of over 60% in size
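Displacement of a biotinylated histone H3(1-15) peptide monomethylated at Lys9 (75 nM) from L3MBTL1 (50 nM) was measured by AlphaScreen after a 30 min room-temperature compound incubation; cefsulodin titration served as intraplate control.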
G9a block: blocks human histone lysine methyltransferase G9a. Q96KQ7. G9a H3K9 monomethylation, AlphaScreen, 2 h. Potency, µM (top dose mostly 102 µM), usual class: inhibitors. actives 8.8% (n = 350,000). AID 504332; note: nearly all actives have a fitted effect of over 75% in size
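Chemiluminescent proximity detection of H3K9 monomethylation, read after 10 min bead incubation in the dark. Reaction: 20 nM G9a, 500 nM biotin-H3K9 peptide, 20 uM SAM cofactor, 2 h, room temperature, following 15 min enzyme-compound preincubation.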
JMJD2A Tudor inh: JMJD2A Tudor domain (human) inhibition | O75164 | AlphaScreen JMJD2A-Tudor / H3K4me3 peptide binding | Potency, µM (titrated, usually from 114 µM), most hits filed as inhibitors | actives 4.4% (n = 390,000) | AID 504339; note: nearly all actives have a fitted effect of over 50% in size
BAZ2B block: blocks human BAZ2B; AlphaScreen BAZ2B-H3K14Ac peptide displacement; actives 4.4% (n = 360,000); Potency, µM (doses to about 114 µM), usual class: inhibitors; note: nearly all actives have a fitted effect of over 60% in size
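Protein-peptide AlphaScreen: BAZ2B 50 nM, b-H3K14Ac 50 nM, 1x PBS pH 7.4 + 0.01% Tween-20. Preincubation 30 min RT; cpd 30 min RT (top 110 uM); beads 20 min RT, light-protected.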
Each line names hits and unclear results; the compound was inactive in the other large screens; ! = not active in a repeat. Sampled rows, rich in hits. Any-hit rate of the full collection: about 10%. Calls come from the whole dose curve; as a rule, active = well fitted curve in the direction sought with a large enough effect; inconclusive = small, poorly fitted or top-dose-only effect, or another doubt; inactive = no such curve, though single readings can be large; an effect the other way counts as inactive or inconclusive.

CN(C)c1cccc2c1c(NC(=O)Nc1ccc(Cl)cc1Cl)nn2C	none
CC1CCN(c2ccc(NC(=O)c3ccc([N+](=O)[O-])o3)cc2)CC1	G9a block 35µM
O=C(Nc1ccc(C(=O)O)cc1)/C(=C\c1ccc([N+](=O)[O-])cc1)NC(=O)c1ccco1	none (no result: HP1b chromo inh, L3MBTL1 block, G9a block, JMJD2A Tudor inh, BAZ2B block)
Cc1ccc(C)c(-n2c3nc(=O)[nH]c(=O)c-3cc3cc([N+](=O)[O-])ccc32)c1	L3MBTL1 block inconclusive, G9a block 10µM, JMJD2A Tudor inh inconclusive
O=C(NC(=S)Nc1ccccc1Br)c1ccco1	G9a block 45µM (no result: L3MBTL1 block)
CC(/C=C/c1ccc(N(C)C)cc1)=N/N=C1/NC(=O)CC(C(=O)Nc2ccc(Cl)cc2)S1 (stereo unspecified)	G9a block 32µM, JMJD2A Tudor inh inconclusive, BAZ2B block inconclusive
Cc1nnc(NC(=O)Oc2ccccc2)s1	none
O=C(c1ccco1)n1nc(-c2ccccc2)nc1NCc1ccccc1Cl	none (no result: L3MBTL1 block)
CC(C)NC(=O)COc1ncnc2sccc12	none
Cn1c(C(=O)NCCc2ccccc2)cc2sc(Cl)cc21	none (no result: L3MBTL1 block)
COc1ccc(CCNC(=O)CCSCc2ccccc2Cl)cc1OC	none (no result: L3MBTL1 block)
OCC1O[C@@H](O[C@@H]2C(CO)OC(O)C(O)C2O)C(O)C(O)C1O (stereo partly specified)	none (no result: HP1b chromo inh, L3MBTL1 block, JMJD2A Tudor inh, BAZ2B block)
CC1CCN(CC(=O)Nc2ccc(N3CCCCCC3)cc2)CC1	HP1b chromo inh 22µM, L3MBTL1 block inconclusive, G9a block 10µM, JMJD2A Tudor inh 20µM, BAZ2B block 20µM
COc1ccc(NC(=O)CCCn2nc(C)c3sc4ccccc4c3c2=O)cc1	none (no result: L3MBTL1 block)
COC(=O)C(CC(=O)c1ccc(Br)cc1)n1nc(C)cc1C (stereo unspecified)	BAZ2B block inconclusive (no result: G9a block)
CCN(Cc1ccccc1)C(=O)CCS(=O)(=O)c1cc2c(cc1Cl)NC(=O)CO2	G9a block 50µM!
COc1ccc(-c2nn3c(-c4cc(-c5ccccc5)n[nH]4)nnc3s2)cc1OC	none (no result: GLS inhibitor, L3MBTL1 block, G9a block, BAZ2B block)
Cc1cccc(C(=O)NC2CCCCCCC2)c1	none (no result: L3MBTL1 block)
N#CC1=C(N)Nc2nc3ccccc3n2C1c1ccc(Cl)cc1 (stereo unspecified)	G9a block 0.63µM
S=c1[nH]nc(-c2ccccn2)n1/N=C/c1cccc(Cl)c1	G9a block 1.6µM, JMJD2A Tudor inh 20µM, BAZ2B block 28µM (no result: L3MBTL1 block)
Cc1ccc(CN2C(=O)CN(C3CCCCCC3)C(=O)C2c2ccc(F)cc2)cc1 (stereo unspecified)	none (no result: L3MBTL1 block)
Cc1cc(=O)[nH]c(N2CCN(Cc3ccccc3)CC2)n1	none
CC(C)C(=O)NC(c1cccc([N+](=O)[O-])c1)c1ccc2cccnc2c1O (stereo unspecified)	L3MBTL1 block inconclusive, JMJD2A Tudor inh inconclusive, BAZ2B block 25µM (no result: G9a block)
COc1ccccc1OCCn1c(CCNC(=O)C2CCCCC2)nc2ccccc21	none (no result: GLS inhibitor, L3MBTL1 block, G9a block, BAZ2B block)
CC(=O)N/N=C(\C)c1cccc(C(F)(F)F)c1	none (no result: L3MBTL1 block)
COCCCN(CC(=O)O)S(=O)(=O)c1cccc(Cl)c1	G9a block 50µM
CN1C(=O)C(N=Nc2ccc([N+](=O)[O-])cc2)SC1=S (stereo unspecified)	HP1b chromo inh inconclusive, JMJD2A Tudor inh 22µM (no result: L3MBTL1 block, G9a block, BAZ2B block)
Cc1cccc(N2CCN(Cc3nc(-c4cccc(Oc5ccccc5)c4)oc3C)CC2)n1	HP1b chromo inh inconclusive, L3MBTL1 block inconclusive, G9a block 40µM, JMJD2A Tudor inh 45µM, BAZ2B block inconclusive
CC1(C)CC(=O)N(CC(=O)NCc2ccccc2)c2ccccc2S1(=O)=O	none
Cc1ccc(C(=O)NCCCNC(=O)c2ccc(C)nc2)cc1	none (no result: L3MBTL1 block)
